High-throughput results as filed in PubChem BioAssay.
Rows were chosen to be rich in hits. Some 1.5% of all compounds tested hit in one or more screens of this group.
MCL1-BIM inh = disrupts human MCL1 binding to BIM-BH3 peptide | GST-MCL1 / FITC-Bim-BH3 fluorescence polarization | Q07820 | 320,000 tested, 0.68% active | inhibition, % at 10.9 µM;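 active means inhibition above the mean inhibition of all tested compounds plus 3 SD, set per campaign, cut at about 40% in these data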;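 further: 0% = DMSO wells and 100% = unlabeled Bim-BH3 peptide control; higher means more loss of mP so more displacement of Bim peptide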
GLD-1 TGE inh = GLD-1-TGE RNA interaction inhibition (C. elegans). 320,000 tested, 0.44% active. inhibition, % at 5.96 µM. purified GLD-1 + fluorescein TGE RNA, fluorescence polarization. Q17339;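 active means percent inhibition above a per-plate cutoff, the plate mean of test compounds plus 3 SD, cut at about 30% in these data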;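 further: 0% = DMSO wells with GLD-1 and probe and 100% = wells lacking GLD-1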
BCLXL inh = blocks human Bcl-xL binding to Bim BH3 peptide; Q07817; GST-Bcl-xL / FITC-Bim BH3 peptide fluorescence polarization; inhibition, % at 10.9 µM; 320,000 tested, 0.7% active;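 active means inhibition above the mean of all tested compounds plus 3 SD, cutoff set per campaign, cut at about 30% in these data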;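 further: 0% = DMSO wells and 100% = unlabeled Bim-BH3 peptide competitor; inhibitors lower millipolarization by displacing the labeled peptide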
MEX-5 binding = C. elegans MEX-5 TCR-2 RNA binding activity; MEX-5/FITC-TCR2 RNA binding, fluorescence polarization; active compounds read low; activity score (negative = inhibition of binding), % at 10 µM; 300,000 tested, 0.38% active; AID 1832;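 active means inhibition past about -25% in most replicates, and total fluorescence under double the plate's negative control median, limit read from the data; inconclusive means replicates evenly split on the limit, or fluorescence at least double controls; inactive means too little inhibition in most replicates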;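 further: 0% = DMSO and -100% = 5 µM competing unlabeled TCR2 RNA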
eLon inh = E. coli protease La inhibition. purified E. coli Lon protease, fluorescence polarization. AID 602123. 360,000 tested, 0.42% active. inhibition, % at 7.94 µM; in the data active means inhibition above about 13%, passing the limit was not always enough;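 further: 0% = enzyme with probe and DMSO and 100% = no enzyme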
Target sequence (P0A9M0 whole entry, looked up): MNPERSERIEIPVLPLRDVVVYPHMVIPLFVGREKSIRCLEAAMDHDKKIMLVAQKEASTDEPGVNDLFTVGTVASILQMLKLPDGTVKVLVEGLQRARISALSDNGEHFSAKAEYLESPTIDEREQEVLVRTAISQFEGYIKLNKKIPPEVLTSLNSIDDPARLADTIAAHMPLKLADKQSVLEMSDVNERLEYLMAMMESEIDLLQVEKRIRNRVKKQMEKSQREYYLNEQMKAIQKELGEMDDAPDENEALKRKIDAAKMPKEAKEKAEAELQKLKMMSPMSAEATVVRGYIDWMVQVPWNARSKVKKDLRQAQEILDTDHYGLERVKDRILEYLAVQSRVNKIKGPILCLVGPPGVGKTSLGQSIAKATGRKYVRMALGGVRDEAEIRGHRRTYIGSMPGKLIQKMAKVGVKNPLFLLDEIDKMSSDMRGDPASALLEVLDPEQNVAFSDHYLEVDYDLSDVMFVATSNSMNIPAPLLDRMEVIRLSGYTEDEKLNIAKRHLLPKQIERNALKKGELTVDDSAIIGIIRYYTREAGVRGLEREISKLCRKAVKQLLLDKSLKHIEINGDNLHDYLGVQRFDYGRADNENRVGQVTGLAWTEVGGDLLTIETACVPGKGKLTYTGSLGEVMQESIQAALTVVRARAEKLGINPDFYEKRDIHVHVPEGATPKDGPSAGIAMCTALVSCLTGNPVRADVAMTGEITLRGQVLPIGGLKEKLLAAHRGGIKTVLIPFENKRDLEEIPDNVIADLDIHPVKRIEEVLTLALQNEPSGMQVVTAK
EBV gp42 block = EBV gp42 inhibition; Fluorescence polarization binding assay, mP read-out; AID 1085; inhibition, % (tested at 21.74 µM); 220,000 tested, 0.42% active; Q1HVG2; in the data active means inhibition above about 50%
BCLXL inh confirm = Bcl-xL (human) inhibition, MCL1 counter-screen confirmation; 1,700 tested, 54% active; GST-Bcl-xL / FITC-Bim BH3 peptide FP binding; shares compounds with MCL1-BIM inh; inhibition, % at 10.9 µM; AID 2166;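 active means inhibition above a cutoff equal to the mean inhibition of all tested compounds plus 3 SD, cut at about 30% in these data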;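 further: 0% = DMSO wells and 100% = unlabeled Bim BH3 control peptide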
MCL1 inh confirm = MCL1-BIM-BH3 interaction inhibition, confirmation. shares compounds with MCL1-BIM inh. GST-MCL1 / FITC-Bim-BH3 fluorescence polarization. inhibition, % at 10.9 µM. 1,700 tested, 61% active. AID 2168;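 active means inhibition above the average of all tested compounds plus 3 SD, cut at about 40% in these data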;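 further: 0% = DMSO wells and 100% = unlabeled Bim-BH3 control peptide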
GLD1 RNA confirm = GLD-1 TGE RNA interaction inhibition, confirmation; shares compounds with GLD-1 TGE inh; GLD-1/FL-TGE RNA fluorescence polarization, biochemical; inhibition, % at 5.96 µM; 550 tested, 10% active; AID 2459;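 active means average inhibition across triplicates above the hit cutoff set in the primary screen, cut at about 32% in these data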;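 further: 0% = GLD-1 with RNA probe and DMSO and 100% = wells lacking GLD-1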
E coli Lon conf = confirmation of E. coli Lon protease inhibitors; shares compounds with eLon inh; purified E. coli Lon, fluorescence polarization; inhibition, % at 7.94 µM; 1,400 tested, 31% active; in the data active means inhibition above about 16%;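 further: 0% = enzyme with probe and DMSO and 100% = no enzyme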
An asterisk follows results filed as active; ? = inconclusive; · = no result shown; + = active, no number.

SMILES	MCL1-BIM inh	GLD-1 TGE inh	BCLXL inh	MEX-5 binding	eLon inh	EBV gp42 block	BCLXL inh confirm	MCL1 inh confirm	E coli Lon conf	others
Cc1c(Cl)cccc1NC(=O)Cn1c(CCC(=O)O)ccc1-c1ccccc1	7.4	19.0	12.9	-1.3	-16.0	·	·	·	·
Cc1ccc(S(=O)(=O)c2cc3ccc(O)cc3oc2=O)cc1C	21.5	32.1*	27.9	0.9	-5.0	·	·	·	·	GLD1 RNA confirm=3.8
Cc1cccc(N2C(=O)c3cccc4c(N(C)CCO)ccc(c34)C2=O)c1	+	175.6*	183.4*	?	175.1*	157.4*	168.8*	+	144.3*
O=c1[nH]c(-[n+]2ccc3ccccc3c2)c(/C=N/N=C(\[O-])c2ccccc2)s1	99.2*	137.3*	92.8*	-7.6	43.2*	·	22.3	33.7	-2.4
O=S(=O)(O)c1cc(O)ccc1O	5.9	2.0	7.8	·	5.7	·	·	·	·
COc1cc(C(=O)NC(=S)Nc2ccc([N+](=O)[O-])cc2)cc(OC)c1OC	12.3	32.2*	6.9	0.0	-11.6	6.0	·	·	·	GLD1 RNA confirm=-2.6
Cc1cccc(C)c1OCC(O)CNC(C)c1ccccc1 (centres undefined)	8.7	-1.5	5.7	1.0	-1.9	·	·	·	·
CN1CCc2c(sc(NC(=O)Cc3ccccc3)c2C(N)=O)C1	3.4	1.6	3.4	-2.3	-1.4	·	·	·	·
Cc1nn2c(NCCCN(C)C)c3c(nc2c1-c1ccccc1)CCC3	1.9	30.7*	0.0	-1.7	3.5	5.7	·	·	·	GLD1 RNA confirm=3.8
COc1ccc(C2CC(=O)C(C=NCCCO)=C(O)C2)cc1 (centres undefined)	80.0*	22.0	63.8*	-26.7*	44.2*	·	61.3*	84.7*	42.4*
O=C(CCC1CCN(C(=O)Cc2c(F)cccc2F)CC1)NC1CC1	-8.3	-7.2	-8.0	-0.8	-3.8	·	·	·	·
CCCSc1nnc(NC(=O)CSc2sc3c(O)cc(=O)[nH]c3c2C#N)s1	39.0	1.8	19.2	-2.2	-0.6	·	·	·	·
NS(=O)(=O)c1cc(C(=O)NC2CCSc3ccccc32)ccc1Cl (centres undefined)	79.1*	5.9	33.6*	?	17.6*	·	29.6	70.2*	16.9*
Cc1cccc(N2C(=O)C(O)=C(C(=O)c3cccs3)C2c2ccc(F)cc2)n1 (centres undefined)	3.0	0.1	7.3	-0.2	-2.8	-20.2	·	·	·
CC(=O)Nc1ccc(Nc2c3c4c(cccc4n(C)c2=O)C(=O)c2ccccc2-3)cc1	+	169.0*	+	-2.3	148.2*	140.5*	181.4*	+	178.2*
CN1C2C=C3C(C#N)=C(N)C(C#N)(C#N)[C@@H](c4cccs4)C3C1CC2 (some centres undefined)	45.8*	33.0*	43.1*	-11.3	9.4	-2.3	·	·	·	GLD1 RNA confirm=3.7
Nc1cccc(N2C(=O)c3cccc4c(N)ccc(c34)C2=O)c1	+	195.2*	+	?	+	·	+	+	+
CCCCNc1c2c3c(cccc3n(C)c1=O)C(=O)c1ccccc1-2	+	+	198.2*	?	188.0*	182.7*	178.1*	+	101.2*
O=C(COC(=O)c1ccncc1)NCc1ccccc1	1.7	-1.1	2.7	2.1	2.0	-12.5	·	·	·
O=[N+]([O-])c1ccc(O)c2ncccc12	8.4	7.7	0.7	-2.4	-0.8	-17.5	·	·	·
Cc1ccc(N2C(=O)c3cccc4c([N+](=O)[O-])ccc(c34)C2=O)c2cccnc12	18.7	13.1	17.3	-3.8	9.1	9.1	·	·	·
Cn1cc(S(=O)(=O)NC2CCCCCC2)c(=O)n(C)c1=O	6.2	1.6	-1.2	-3.8	2.3	·	·	·	·
COc1ccc2[nH]c(C)c(CCN(Cc3cccs3)C(=S)Nc3cccc(F)c3)c2c1	62.7*	52.9*	59.4*	-2.0	27.3*	8.6	21.7	21.3	10.0	GLD1 RNA confirm=2.5
C=CCn1c(CC#N)nnc1N1CCOCC1	65.1*	-3.6	-1.9	-6.1	-2.1	-7.3	6.9	3.9	·
O=c1cc(CSc2nnc(Nc3ccccc3F)s2)nc2sccn12	6.0	3.6	-2.0	-0.9	4.9	-20.6	·	·	·
SMILES	MCL1-BIM inh	GLD-1 TGE inh	BCLXL inh	MEX-5 binding	eLon inh	EBV gp42 block	BCLXL inh confirm	MCL1 inh confirm	E coli Lon conf	others
O=S(=O)(c1cccc(Cl)c1)N1CN(CC2CCCO2)c2nc3ccccc3nc21 (centres undefined)	23.0	29.4	19.1	-9.0	9.1	·	·	·	·
COc1ccc(Nc2nnc(SCc3cc(=O)n4ccsc4n3)s2)cc1	68.3*	40.7*	65.6*	·	15.2	42.4	-4.3	-3.2	·	GLD1 RNA confirm=35.5*
COc1ccc(C(=S)N2CCN(c3ccccc3Cl)CC2)cc1OC	5.0	2.9	3.5	-0.2	7.8	-19.8	·	·	·
CN=c1scc(-c2cccs2)n1/N=C/c1ccc(O)c(O)c1O	53.0*	8.2	21.9	-0.6	28.2*	1.9	68.4*	55.5*	14.3
Cc1ccc(/C=C/c2nc3ccccc3[nH]2)o1	34.0	31.9*	40.3*	0.8	2.5	-4.7	·	·	·	GLD1 RNA confirm=2.8
CN1CCN(C(=O)C2Cc3c(-c4ccc5c(c4)OCO5)ccnc3O2)CC1 (centres undefined)	·	·	·	·	10.8	·	·	·	·
CNCc1cc(C)n(-c2cc(S(=O)(=O)N3CCOCC3)ccc2N2CCCC2)c1C	·	·	·	·	-9.3	·	·	·	·
CN1CCCN(S(=O)(=O)c2ccccc2)c2nc3ccccc3nc21	·	·	·	·	-7.1	·	·	·	·
CC(C)(C)NC(=O)C[C@H]1C[C@H](C(=O)N2CCOCC2)[C@@]2(CCC3CCCC3)c3[nH]c4cc(-c5ccco5)ccc4c3CCN2C1=O	·	·	·	·	-17.8	·	·	·	·
Cc1ccccc1NC(=O)c1ccc2nc(N3CCOCC3)sc2c1	-3.8	-0.2	-2.0	-0.6	-9.2	·	·	·	·
COc1ccc(NC(=O)c2cccc(-c3ccc(O)cc3)c2)cn1	179.5*	135.2*	144.1*	-19.3	74.1*	·	107.3*	132.6*	34.7*
CCOC(=O)C1=C(O)c2ccccc2C(=O)/C1=C\c1ccc(CC)cc1	31.0	37.7*	24.1	4.1	-5.0	-9.5	·	·	·	GLD1 RNA confirm=-3.3
Cc1onc(-c2ccccc2)c1C(=O)OCC(=O)NCc1ccc(F)cc1	28.1	30.8*	29.6	0.2	-5.7	7.3	·	·	·	GLD1 RNA confirm=-3.7
